# Experimental data as given in PubChem BioAssay (NCATS).
# For some of these results: Potency and affinity values are given separately. Active and inactive are the calls of the source. A call without a number means that no potency is given here. No rule for the calls is given here.
# Experiments:
# [1] = Ebola virus entry assay, green fluorescence channel
# [2] = Ebola virus entry assay, blue channel fluorescence
# [3] = Ebola virus entry assay, green channel fluorescence
# [4] = Ebola virus entry assay, ratio channel
# [5] = qHTS profiling of the MIPE4 collection as inhibitors of Plasmodium falciparum (DD2) proliferation (AID 743345); settings: P. falciparum Dd2 in erythrocytes, SYBR Green DNA, 72 h; at 28.5 µM (top of the series) unless noted
# Summary of the method: (§1)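 Erythrocytes infected with P. falciparum (0.3% parasitemia, 2.5% hematocrit) incubated with compounds 72 h at 37 C, 5% CO2. Lysis with saponin/Triton buffer containing SYBR Green I, overnight at room temperature in the dark; DNA fluorescence (485/535 nm) normalised to 0.29 uM artemisinin and DMSO.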
# [6] = qHTS profiling of the MIPE4 collection as inhibitors of Plasmodium falciparum (HB3) proliferation (AID 743347); settings: P. falciparum HB3 in erythrocytes, SYBR Green DNA, 72 h; at 28.5 µM (top of the series) unless noted
# Summary of the method: as §1
smiles,measurement,setting,value
CC(C)(C)CC(C)(C)c1ccc(O)c(-n2nc3ccccc3n2)c1,efficacy,[1],9.19% (inactive)
same,outcome,[2],inactive
same,outcome,[3],inactive
CN(c1nccc(=O)[nH]1)C1CCN(c2nc3ccccc3n2Cc2ccc(F)cc2)CC1,efficacy,[1],66.4% (inactive)
same,outcome,[4],inactive
CC(COc1ccccc1)NN (stereo unspecified),efficacy,[1],-13% (inactive)
same,outcome,[2],inactive
same,outcome,[3],inactive
O=C(O)c1cc(=O)c2ccccc2o1,efficacy,[1],-28.1% (inactive)
same,outcome,[2],inactive
same,outcome,[3],inactive
CC(C(=O)O)c1ccc(/C=C2\CCCCC2=O)cc1 (stereo unspecified),efficacy,[1],13.8% (inactive)
same,outcome,[2],inactive
same,outcome,[3],inactive
O=C(Oc1ccccc1)c1ccccc1O,efficacy,[1],-17.4% (inactive)
same,outcome,[2],inactive
same,outcome,[3],inactive
O=S(=O)(O)c1ccc2nc(-c3ccccc3)[nH]c2c1,efficacy,[1],-32.6% (inactive)
same,outcome,[2],inactive
same,outcome,[3],inactive
COc1cc(C)nc(-n2nc(C)cc2OC)n1,efficacy,[1],-14.1% (inactive)
same,outcome,[2],inactive
same,outcome,[3],inactive
CCOC(=O)c1ccc(N)cc1,efficacy,[1],26.1% (inactive)
same,outcome,[2],inactive
same,outcome,[3],inactive
CCCc1c(OCCCCc2nn[nH]n2)ccc(C(C)=O)c1O,efficacy,[1],28.7% (inactive)
same,outcome,[2],inactive
same,outcome,[3],inactive
O=C(OCC1(COC(=O)c2cccnc2)CCCC(COC(=O)c2cccnc2)(COC(=O)c2cccnc2)C1O)c1cccnc1,efficacy,[1],-19.2% (inactive)
same,outcome,[2],inactive
same,outcome,[3],inactive
CCOP(=S)(OCC)Oc1ccc2c(C)c(Cl)c(=O)oc2c1,efficacy,[1],16.9% (inactive)
same,outcome,[2],inactive
same,outcome,[3],inactive
COc1cc(/C=C/C(=O)O[C@H]2CC[C@]34C[C@]35CC[C@]3(C)[C@@H]([C@H](C)CCC=C(C)C)CC[C@@]3(C)[C@@H]5CC[C@H]4C2(C)C)ccc1O,efficacy,[1],-25.4% (inactive)
same,outcome,[2],inactive
same,outcome,[3],inactive
COc1cccc2c1C(=O)c1c(O)c3c(c(O)c1C2=O)C[C@@](O)(C(=O)CO)CC3OC1CC(N2CCOC(OC)C2)C(O)C(C)O1 (stereo partly specified),efficacy,[1],57.9% (inactive)
same,outcome,[4],inactive
Nc1ccc(S(N)(=O)=O)cc1,efficacy,[1],-20.5% (inactive)
same,outcome,[2],inactive
same,outcome,[3],inactive
CC(O)C(=O)O (stereo unspecified),efficacy,[1],12.5% (inactive)
same,outcome,[2],inactive
same,outcome,[3],inactive
CCCCCCCC(=O)OCC(COC(=O)CCCCCCC)OC(=O)CCCCCCC,efficacy,[1],8.07% (inactive)
same,outcome,[2],inactive
same,outcome,[3],inactive
NS(=O)(=O)c1cc(C(=O)NN2C[C@H]3[C@H]4CCC(C4)[C@H]3C2)ccc1Cl,efficacy,[1],-15.5% (inactive)
same,outcome,[2],inactive
same,outcome,[3],inactive
O=c1[nH]cnc2[nH]ncc12,"parasite growth remaining, % of DMSO control (lower = more inhibition)",[5],91.2%
same,"growth, % of control",[6],93.3%
same,efficacy,[1],-34% (inactive)
same,outcome,[2],inactive
same,outcome,[3],inactive
CC1(C)Oc2ccc(C#N)cc2[C@@H](N2CCCC2=O)[C@@H]1O,efficacy,[1],-10.5% (inactive)
same,outcome,[2],inactive
same,outcome,[3],inactive
CN(C)C(=O)COC(=O)Cc1ccc(OC(=O)c2ccc(N=C(N)N)cc2)cc1,efficacy,[1],-14.4% (inactive)
same,outcome,[2],inactive
same,outcome,[3],inactive
CC[N+](CC)(CC)CCOc1cccc(OCC[N+](CC)(CC)CC)c1OCC[N+](CC)(CC)CC,"growth, % of control",[6],111%
same,efficacy,[1],15.9% (inactive)
same,outcome,[2],inactive
same,outcome,[3],inactive
CN(C)CCN1CCN(c2cccc(Cl)c2)C1=O,efficacy,[1],-56.2% (inactive)
same,outcome,[2],inactive
same,outcome,[3],inactive
CCCCCCCCCCCC(=O)[O][Sn]([CH2]CCC)([CH2]CCC)[O]C(=O)CCCCCCCCCCC,efficacy,[1],-17.6% (inactive)
same,outcome,[2],inactive
same,outcome,[3],inactive
CS(=O)(=O)c1ccc([C@@H](O)[C@@H](CO)NC(=O)C(Cl)Cl)cc1,efficacy,[1],-14.2% (inactive)
same,outcome,[2],inactive
same,outcome,[3],inactive
Nc1cc(=O)[nH]c(N)n1,efficacy,[1],-17.6% (inactive)
same,outcome,[2],inactive
same,outcome,[3],inactive
CCCCCC[C@@H](CCC)C(=O)O,efficacy,[1],13.6% (inactive)
same,outcome,[2],inactive
same,outcome,[3],inactive
COc1ccc2nc(SCc3ncc(C)c(OC)c3C)[nH]c2c1,efficacy,[1],-11.5% (inactive)
same,outcome,[2],inactive
same,outcome,[3],inactive
CC(C)c1cccc(C(C)C)c1O,"parasite growth remaining, % of DMSO control (lower = more inhibition)",[5],102%
same,"growth, % of control",[6],103%
same,efficacy,[1],-18.5% (inactive)
same,outcome,[2],inactive
same,outcome,[3],inactive
COC(=O)c1cccnc1,efficacy,[1],12.2% (inactive)
same,outcome,[2],inactive
same,outcome,[3],inactive
C[C@@H]1CC2=CC(=O)CC[C@@H]2[C@H]2CC[C@@]3(C)[C@@H](CC[C@]3(C)O)[C@@H]21,efficacy,[1],24.6% (inactive)
same,outcome,[2],inactive
same,outcome,[3],inactive
CCCCCC=CCC=CCCCCCCCC(=O)OCC,efficacy,[1],15.2% (inactive)
same,outcome,[2],inactive
same,outcome,[3],inactive
CN1CCN(CC(=O)N2c3ccccc3C(=O)Nc3cccnc32)CC1,efficacy,[1],-20.7% (inactive)
same,outcome,[2],inactive
same,outcome,[3],inactive
Cc1cc(OI)c(C(C)C)cc1-c1cc(C(C)C)c(OI)cc1C,efficacy,[1],13.6% (inactive)
same,outcome,[2],inactive
same,outcome,[3],inactive
CCCCCCNC(=O)n1cc(F)c(=O)[nH]c1=O,efficacy,[1],-33.6% (inactive)
same,outcome,[2],inactive
same,outcome,[3],inactive
CC(C)(C)CC(C)(C)c1ccc(OCCOCC[N+](C)(C)Cc2ccccc2)cc1,efficacy,[1],-219% (inactive)
same,AC50,[4],2510 nM (active)
C[C@H]1[C@@H]2Cc3ccc(O)cc3[C@@]1(C)CCN2C,efficacy,[1],67.4% (inactive)
same,outcome,[4],inactive
Cc1cccc(C)c1NC(=O)c1cc(S(N)(=O)=O)c(Cl)cc1O,efficacy,[1],-19.2% (inactive)
same,outcome,[4],inactive
same,outcome,[3],inactive
COP(=S)(OC)SCN1C(=O)c2ccccc2C1=O,efficacy,[1],-28.1% (inactive)
same,outcome,[4],inactive
same,outcome,[3],inactive
Clc1cccc(SC2CCNCC2)n1,efficacy,[1],-16% (inactive)
same,outcome,[4],inactive
same,outcome,[3],inactive
O=C1c2ccccc2C(=O)c2c1ccc(O)c2O,efficacy,[1],-18.6% (inactive)
same,outcome,[4],inactive
same,outcome,[3],inactive
CC(C)Cc1ccc(CC(=O)O)cc1,efficacy,[1],-19.8% (inactive)
same,outcome,[4],inactive
same,outcome,[3],inactive
O=C1CC[C@H](C(=O)N2CCCCC2)N1,efficacy,[1],-19.2% (inactive)
same,outcome,[4],inactive
same,outcome,[3],inactive
CCC1(CC)C(=O)C=CNC1=O,efficacy,[1],-31% (inactive)
same,outcome,[4],inactive
same,outcome,[3],inactive
CC(C)=CCC/C(C)=C/CO,efficacy,[1],-28.2% (inactive)
same,outcome,[4],inactive
same,outcome,[3],inactive
CC(=O)NC(=O)c1ccccc1O,efficacy,[1],-28.5% (inactive)
same,outcome,[4],inactive
same,outcome,[3],inactive
O=C(O)C(S)C(S)C(=O)O (stereo unspecified),efficacy,[1],-24.2% (inactive)
same,outcome,[4],inactive
same,outcome,[3],inactive
O=[N+]([O-])c1ccc(/C=N\O)o1,efficacy,[1],8.52% (inactive)
same,outcome,[4],inactive
same,outcome,[3],inactive
CC(C)=CC1C(C(=O)OCN2C(=O)C3=C(CCCC3)C2=O)C1(C)C (stereo unspecified),efficacy,[1],28% (inactive)
same,outcome,[4],inactive
same,outcome,[3],inactive
O=c1cc(O)c(Cl)c[nH]1,efficacy,[1],-17.7% (inactive)
same,outcome,[4],inactive
same,outcome,[3],inactive
Cc1ncc([N+](=O)[O-])n1CC(C)O (stereo unspecified),efficacy,[1],-13.9% (inactive)
same,outcome,[4],inactive
same,outcome,[3],inactive
CNC(C)(C)Cc1ccccc1,efficacy,[1],-14.9% (inactive)
same,outcome,[4],inactive
same,outcome,[3],inactive
O=c1[nH]c2ccccc2n1C1CCNCC1,efficacy,[1],-18% (inactive)
same,outcome,[4],inactive
same,outcome,[3],inactive
CCN1CCCC1CN (stereo unspecified),efficacy,[1],-12.7% (inactive)
same,outcome,[4],inactive
same,outcome,[3],inactive
CCN1CCN(C(=O)N[C@@H](C(=O)N[C@@H]2C(=O)N3[C@@H]2SC(C)(C)[C@H]3C(=O)O)c2ccccc2)C(=O)C1=O,efficacy,[1],-32.7% (inactive)
same,outcome,[4],inactive
same,outcome,[3],inactive
C#C[C@]1(O)CC[C@H]2[C@@H]3CCC4=CC(=O)CC[C@]4(C)[C@H]3CC[C@@]21C,efficacy,[1],-17.3% (inactive)
same,outcome,[4],inactive
same,outcome,[3],inactive
Nc1ccc(S(=O)(=O)NC(=O)c2ccccc2)cc1,efficacy,[1],-38.1% (inactive)
same,outcome,[4],inactive
same,outcome,[3],inactive
CCCCC(CC)COC(=O)c1ccccc1O (stereo unspecified),efficacy,[1],-34.1% (inactive)
same,outcome,[4],inactive
same,outcome,[3],inactive
CN(C)CCOC(=O)C(c1ccccc1)C1(O)CCCC1 (stereo unspecified),efficacy,[1],15.2% (inactive)
same,outcome,[4],inactive
same,outcome,[3],inactive
Oc1c(Br)cc(Br)c2cccnc12,efficacy,[1],-19.4% (inactive)
same,outcome,[4],inactive
same,outcome,[3],inactive
NC(=O)c1ncn([C@@H]2O[C@H](CO)[C@@H](O)[C@H]2O)c1O,efficacy,[1],-21.3% (inactive)
same,outcome,[4],inactive
same,outcome,[3],inactive
CCN1CCC[C@H]1CNC(=O)c1c(OC)ccc(Br)c1OC,efficacy,[1],-13.7% (inactive)
same,outcome,[4],inactive
same,outcome,[3],inactive
Cc1ncc(CO)c(C=O)c1O,efficacy,[1],-24.1% (inactive)
same,outcome,[4],inactive
same,outcome,[3],inactive
CNCC(O)c1ccc(O)c(O)c1 (stereo unspecified),efficacy,[1],44.4% (inactive)
same,outcome,[4],inactive
same,outcome,[3],inactive
O=C(O)c1cc(O)c(O)c(O)c1,efficacy,[1],15.2% (inactive)
same,outcome,[4],inactive
same,outcome,[3],inactive
O=C(CCOCCOCCOCCOCCC(=O)Nc1c(I)cc(I)c(C(=O)O)c1I)Nc1c(I)cc(I)c(C(=O)O)c1I,efficacy,[1],-16.9% (inactive)
same,outcome,[4],inactive
same,outcome,[3],inactive
O=P(O)(O)OCC(O)CO (stereo unspecified),efficacy,[1],14.9% (inactive)
same,outcome,[4],inactive
same,outcome,[3],inactive
CC(C)CCCC(C)NCCC(C)C (stereo unspecified),efficacy,[1],-17.9% (inactive)
same,outcome,[4],inactive
same,outcome,[3],inactive
O=C(c1ccccc1)C(O)c1ccccc1 (stereo unspecified),efficacy,[1],17.3% (inactive)
same,outcome,[4],inactive
same,outcome,[3],inactive
O=C(CN1CCNCC1)NC1CCCCC1,efficacy,[1],48.3% (inactive)
same,outcome,[4],inactive
same,outcome,[3],inactive
COc1ccc2c(c1OC)C(=O)O[C@H]2[C@@H]1c2cc3c(cc2CCN1C)OCO3,efficacy,[1],26.4% (inactive)
same,outcome,[4],inactive
same,outcome,[3],inactive
Cc1cccc(C)c1OCC(=O)N[C@@H](Cc1ccccc1)[C@@H](O)C[C@H](Cc1ccccc1)NC(=O)[C@H](C(C)C)N1CCCNC1=O,efficacy,[1],20.6% (inactive)
same,outcome,[4],inactive
same,outcome,[3],inactive
COc1cc(C(=O)OC(COCCC(C)C)CN2CCOCC2)cc(OC)c1OC (stereo unspecified),efficacy,[1],27.7% (inactive)
same,outcome,[4],inactive
same,outcome,[3],inactive
CCCCC(O)/C=C(C)/C=C/C=C/C(=O)N1CCCC1=O (stereo unspecified),efficacy,[1],-13.9% (inactive)
same,outcome,[4],inactive
same,outcome,[3],inactive
NCc1ccc(S(N)(=O)=O)cc1,efficacy,[1],-17.9% (inactive)
same,outcome,[4],inactive
same,outcome,[3],inactive
CCn1cc(C(=O)O)c(=O)c2cnc(N3CCCC3)nc21,efficacy,[1],11.6% (inactive)
same,outcome,[4],inactive
same,outcome,[3],inactive
Cc1ncc(CO)c(CN)c1O,efficacy,[1],-11.8% (inactive)
same,outcome,[4],inactive
same,outcome,[3],inactive
CCC(C(=O)NC(=O)NC(C)=O)c1ccccc1 (stereo unspecified),efficacy,[1],-14.5% (inactive)
same,outcome,[4],inactive
same,outcome,[3],inactive
CC(C)(C)NCC(O)c1cc(Cl)c(N)c(C(F)(F)F)c1 (stereo unspecified),efficacy,[1],12.5% (inactive)
same,outcome,[4],inactive
same,outcome,[3],inactive
CC(=O)N(CC(O)CO)c1c(I)c(C(=O)NCCO)c(I)c(C(=O)NCC(O)CO)c1I (stereo unspecified),efficacy,[1],-10.6% (inactive)
same,outcome,[4],inactive
same,outcome,[3],inactive
